High-throughput results: PubChem, several laboratories
NSD2 inh – inhibitors of human histone methyltransferase NSD2 | NSD2 peptide methylation, AlphaScreen, 120 min | actives 0.54% (n = 310,000) | inhibition, % at 12.5 µM | AID 743445 | O96028; in the data active = inhibition above about 50%
CaV13 FRET inh – Disruptors of the CACNA1D IQ motif to Ca2+-dependent inactivation inhibitor domain association, primary screening, Förster resonance energy transfer in intact living … | actives 0.098% (n = 340,000) | AID 743397 | inhibition, % at 12.3 µM | HEK cells, CFP/YFP FRET ICDI-IQ, plate reader, 10 min; percent FRET-ratio fall versus neutral wells;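 active = mean replicate inhibition of at least 30% and at least 1% of replicates passing that level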;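 note: 0% = median of the neutral control wells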
DSG3 Ab inh – blocks pemphigus antibody binding to human desmoglein-3 | binding (percent of control), % at 10 µM | AID 588358 | DSG3-coupled beads, scFv-anti-DSG3-GFP binding, flow cytometry; hits give low values | P32926 | actives 0.48% (n = 310,000);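 active = binding more than 3 SD below its plate's average and above zero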;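 note: hits lower antibody fragment binding to DSG3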
Target sequence (P32926 whole entry, looked up, the tested form may be a part): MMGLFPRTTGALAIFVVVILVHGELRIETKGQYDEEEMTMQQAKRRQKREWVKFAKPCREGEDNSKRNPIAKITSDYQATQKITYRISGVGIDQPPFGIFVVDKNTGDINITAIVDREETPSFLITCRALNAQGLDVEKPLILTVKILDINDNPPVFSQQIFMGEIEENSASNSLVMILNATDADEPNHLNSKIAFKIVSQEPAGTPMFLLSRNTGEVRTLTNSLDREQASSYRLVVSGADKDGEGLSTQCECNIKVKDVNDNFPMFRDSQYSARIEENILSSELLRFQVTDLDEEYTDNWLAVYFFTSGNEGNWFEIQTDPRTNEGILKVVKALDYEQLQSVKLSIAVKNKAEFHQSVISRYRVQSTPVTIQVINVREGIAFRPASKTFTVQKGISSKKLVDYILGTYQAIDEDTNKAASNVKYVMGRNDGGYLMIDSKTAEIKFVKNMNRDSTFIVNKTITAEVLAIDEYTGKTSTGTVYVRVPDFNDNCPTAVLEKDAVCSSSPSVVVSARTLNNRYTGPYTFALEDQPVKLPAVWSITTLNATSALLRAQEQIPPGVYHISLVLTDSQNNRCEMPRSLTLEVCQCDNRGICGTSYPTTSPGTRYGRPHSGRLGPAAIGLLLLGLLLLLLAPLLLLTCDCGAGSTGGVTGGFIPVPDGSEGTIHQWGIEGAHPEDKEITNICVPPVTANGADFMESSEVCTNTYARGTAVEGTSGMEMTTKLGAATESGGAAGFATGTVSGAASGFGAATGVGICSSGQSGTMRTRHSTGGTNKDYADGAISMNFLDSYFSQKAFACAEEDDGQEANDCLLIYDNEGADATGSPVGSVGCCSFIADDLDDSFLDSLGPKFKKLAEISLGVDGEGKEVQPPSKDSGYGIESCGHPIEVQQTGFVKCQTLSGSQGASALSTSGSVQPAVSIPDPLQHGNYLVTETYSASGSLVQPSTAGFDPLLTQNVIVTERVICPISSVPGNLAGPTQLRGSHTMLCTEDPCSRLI
ATG4B inhibitor – inhibitors of human ATG4B cysteine protease; actives 0.51% (n = 340,000); ATG4B cleavage of LC3-PLA2, NBD-HPC fluorescence, 1 h; inhibition, % at 8.33 µM; Q9Y4P1; in the data active = inhibition above about 40%
Vif imaging – inhibitors of HIV Vif. actives 0.35% (n = 340,000). HEK293T cells, Vif self-association by quenched fluorescence, imaging, 24 h. AID 602346. inhibition, % at 7.49 µM; in the data active = inhibition above about 50%, passing the limit was not always enough
N-glyco inh – blocks N-linked glycosylation in D54 reporter cells; AID 588692; reporter increase, % at 12.5 µM; D54 ERlucT glycosylation luciferase reporter, 24 h; percent of 100 nM tunicamycin response; actives 0.23% (n = 360,000);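 active = mean luciferase reporter signal, scaled so untreated is 0 and the glycosylation-blocking control 100, at or above a set limit in every replicate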;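 note: luciferase carries N-glycosylation sites so blocking glycosylation raises the light; 0% = median of neutral control wells and 100% = median of 100 nM tunicamycin wells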
* hit, by the source's call. This is a sample that favours compounds with a hit; in the whole collection about 1.9% have one here.

Screening Cc1ccc(NC2=C/C(=N/S(=O)(=O)c3cccs3)c3ccccc3C2=O)cc1C returned NSD2 inh -0.3, CaV13 FRET inh -10.3, DSG3 Ab inh 92.0, ATG4B inhibitor -1.3, Vif imaging -1.8 and N-glyco inh 1.2.
For CCC1=Nc2cc(C(=O)NCc3ccco3)ccc2Sc2ccc(C)cc21 the results were NSD2 inh -0.3, CaV13 FRET inh -5.0, DSG3 Ab inh 112.0, ATG4B inhibitor 51.2*, Vif imaging 56.9* and N-glyco inh 11.2.
For Cc1ccccc1NC(=O)c1cccc(N2C(=O)C3CCC(C)CC3C2=O)c1 (stereo not drawn) the results were NSD2 inh -1.2, CaV13 FRET inh -3.9, ATG4B inhibitor 3.3, Vif imaging 18.7 and N-glyco inh 3.9.
O=C(c1cccc(C(F)(F)F)c1)N1CCOc2ccccc21 was read as NSD2 inh -2.4, CaV13 FRET inh -3.9, DSG3 Ab inh 103.2, ATG4B inhibitor 8.9, Vif imaging -10.5 and N-glyco inh -0.9.
Screening S=c1nc(Cc2ccccc2)[nH]c2ccccc12 returned NSD2 inh -5.1, CaV13 FRET inh -4.9, DSG3 Ab inh 507.8, ATG4B inhibitor 6.8, Vif imaging 68.0* and N-glyco inh 6.0.
`CC(C)(C)NS(=O)(=O)c1ccc(CCC(=O)Nc2ccc3c(c2)OCO3)cc1` gave NSD2 inh -0.4, DSG3 Ab inh -0.5*, ATG4B inhibitor 2.7, Vif imaging 4.5 and N-glyco inh 0.7.
CCOC(=O)c1ccccc1N/C=C/C(=O)c1ccccc1 was read as NSD2 inh 0.1, CaV13 FRET inh -4.4, DSG3 Ab inh 35.9*, ATG4B inhibitor 1.9 and N-glyco inh 0.2.
For Cc1ccc(/C=C/C(=O)O)cc1S(=O)(=O)N1CCCc2ccccc21 the results were NSD2 inh -2.7, CaV13 FRET inh -15.3, DSG3 Ab inh 87.3, ATG4B inhibitor -2.1, Vif imaging 1.8 and N-glyco inh 1.2.
For CC(C)Cn1c(N)c(C(=O)COC(=O)c2nccnc2N)c(=O)n(C)c1=O the results were NSD2 inh 7.0, CaV13 FRET inh -3.1, ATG4B inhibitor -2.6, Vif imaging 17.1 and N-glyco inh 2.6.
`N#C/C(=C/c1cccc(O)c1)C(=O)NCc1ccc(Cl)cc1` gave NSD2 inh -5.1, CaV13 FRET inh -4.2, DSG3 Ab inh 93.4, ATG4B inhibitor -5.3, Vif imaging -9.8 and N-glyco inh 10.0.
COc1ccc(N(CC(=O)Nc2ccc(F)c(Cl)c2)S(=O)(=O)c2c(C)noc2C)cc1 was read as NSD2 inh -0.2, CaV13 FRET inh -5.4, DSG3 Ab inh 6.0*, ATG4B inhibitor 30.3, Vif imaging 0.0 and N-glyco inh -2.7.
Screening CCn1c(CCNS(=O)(=O)c2ccccc2Br)nnc1SC returned NSD2 inh -0.7, CaV13 FRET inh -2.3, DSG3 Ab inh 109.5, ATG4B inhibitor -3.9, Vif imaging 54.2* and N-glyco inh 0.9.
Cc1ccc(C)c(S(=O)(=O)/N=C2\C=C(NS(=O)(=O)c3ccccc3)C(=O)c3ccccc32)c1 was read as NSD2 inh 96.9*, CaV13 FRET inh -2.3, DSG3 Ab inh 106.7, ATG4B inhibitor -4.3, Vif imaging 3.2 and N-glyco inh 3.2.
For CC(C)(C)NCC(O)c1cc(O)cc(O)c1 (stereo not drawn) the results were CaV13 FRET inh -4.7, DSG3 Ab inh 45.0*, ATG4B inhibitor -0.7, Vif imaging 21.0 and N-glyco inh 2.8.
COc1ccc(C(=O)C2CCCN(C(=O)c3ccnn3C)C2)cc1OC (stereo not drawn) was read as NSD2 inh -2.4, CaV13 FRET inh -2.3, DSG3 Ab inh 107.1, ATG4B inhibitor 26.6, Vif imaging -0.5 and N-glyco inh 2.2.
`Cc1ccc(-c2nn(-c3ccccc3)cc2CSC(=N)N)cc1` gave NSD2 inh 1.6, CaV13 FRET inh -7.4, DSG3 Ab inh 103.4, ATG4B inhibitor 6.6, Vif imaging 10.2 and N-glyco inh 0.3.
`O=C(Nc1cc(S(=O)(=O)N2CCOCC2)ccc1O)c1ccc(NS(=O)(=O)c2ccc(Cl)s2)cc1` gave NSD2 inh 1.2, CaV13 FRET inh -6.0, DSG3 Ab inh 88.2, ATG4B inhibitor 7.2, Vif imaging 0.6 and N-glyco inh 2.6.
`COc1ccc(CC(=O)N2CC3(C)CC2CC(C)(C)C3)cc1` (stereo not drawn) gave NSD2 inh 1.1, CaV13 FRET inh -6.3, DSG3 Ab inh 103.9, ATG4B inhibitor -12.2, Vif imaging 1.4 and N-glyco inh 0.1.
For CCOc1ccc(C(=O)Cn2cnc3ccccc3c2=O)cc1 the results were NSD2 inh -3.9, CaV13 FRET inh -2.8, DSG3 Ab inh 89.0, ATG4B inhibitor -13.1, Vif imaging -0.4 and N-glyco inh -0.4.
CCCCn1c(=O)c(CCC(=O)O)nc2ccccc21 was read as NSD2 inh -2.1, CaV13 FRET inh -2.2, DSG3 Ab inh 93.6, ATG4B inhibitor -3.8, Vif imaging -4.2 and N-glyco inh 1.4.
`C/C(=C\C(=O)c1ccc(Br)cc1)Nc1ccc(Cl)cc1` gave NSD2 inh 44.0, CaV13 FRET inh -20.0, DSG3 Ab inh 78.3*, ATG4B inhibitor 18.4, Vif imaging 2.6 and N-glyco inh 0.1.
Screening COc1ccc(CCNC(=O)CN2C(=O)NC(c3ccccc3)(c3ccccc3)C2=O)cc1 returned NSD2 inh 0.0, CaV13 FRET inh -5.9, DSG3 Ab inh 94.1, ATG4B inhibitor -19.6, Vif imaging 7.2 and N-glyco inh 0.5.
Screening C[C@H](CO)N1C[C@H](C)[C@@H](CN(C)S(=O)(=O)c2ccccc2)Oc2c(NC(=O)Cc3ccccc3)cccc2C1=O returned CaV13 FRET inh -3.5, DSG3 Ab inh 105.3, ATG4B inhibitor -13.0, Vif imaging 11.9 and N-glyco inh 27.7*.
Screening CCN(Cc1ccncc1)Cc1ccc(OC)cc1OC returned NSD2 inh 9.9, CaV13 FRET inh 1.4, DSG3 Ab inh 107.2, ATG4B inhibitor 0.1, Vif imaging -0.2 and N-glyco inh -0.4.
COCCN(C(=O)Cc1cccs1)C(C(=O)NCc1ccc(OC)cc1)c1ccc(C)cc1 (stereo not drawn) was read as CaV13 FRET inh -8.4, DSG3 Ab inh 99.2, ATG4B inhibitor -8.0, Vif imaging 111.6* and N-glyco inh -1.5.
For COc1ccc(OC)c(C2C3=C(COC3=O)Nc3cc4c(cc32)OCO4)c1 (stereo not drawn) the results were NSD2 inh 0.1, CaV13 FRET inh -4.6, DSG3 Ab inh 102.2, ATG4B inhibitor -9.7, Vif imaging 71.6* and N-glyco inh 16.3.
CC(C)(C)[C@@H]1CCC(=O)N(CC[C@H](Sc2ccccc2)c2ccccc2)CC1 was read as CaV13 FRET inh -4.3, DSG3 Ab inh 98.4, ATG4B inhibitor 4.9, Vif imaging -6.2 and N-glyco inh -9.8.
